Measurements as given in PubChem BioAssay (EPA / NIEHS).
Several values for one entry are separate records, joined by “and”; a condition that tells them apart may be missing. Identical values can stand only once. Records with an inconclusive call do not appear. Activity calls are given as the source filed them. The calls were made as follows, unless noted: active = hit-call score of the fitted dose curve at least 0.9, where 1 is the maximum; inactive = score below 0.9.

Assays:
[1] = BSK_4H_Eotaxin3: BioMAP Diversity Plus: 4H Assay for Eotaxin 3 Biomarker Activity (AID 2283000); conditions: primary human endothelial cells (HUVEC); actives raise or lower the signal;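 as to outcome: CCL26 protein level quantified by ELISA in parallel with SRB cytotoxicity check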
How it was run: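 Human umbilical vein endothelial cells (BSK_4H system) dosed with test chemical; Eotaxin-3 (CCL26) measured by ELISA 24 h after dosing. Bidirectional curve fitting relative to DMSO negative control as baseline.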

[2] = target: human Peroxisome Proliferator-activated Receptor alpha (PPARa), PPARA (gene 5465) (UniProt Q07869); assay: ATG_PPARa_TRANS: Attagene TRANS-FACTORIAL HepG2 Assay for human Peroxisome Proliferator-activated Receptor alpha (PPARa) (AID 2283001; active = hit-call score of the fitted dose curve at least 0.9, where 1 is the maximum;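 as to AC50: potency for gain of reporter signal over DMSO so agonist or activator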)
human Peroxisome Proliferator-activated Receptor alpha (PPARa), PPARA (gene 5465), sequence (Q07869 whole entry, looked up, the tested form may be a part): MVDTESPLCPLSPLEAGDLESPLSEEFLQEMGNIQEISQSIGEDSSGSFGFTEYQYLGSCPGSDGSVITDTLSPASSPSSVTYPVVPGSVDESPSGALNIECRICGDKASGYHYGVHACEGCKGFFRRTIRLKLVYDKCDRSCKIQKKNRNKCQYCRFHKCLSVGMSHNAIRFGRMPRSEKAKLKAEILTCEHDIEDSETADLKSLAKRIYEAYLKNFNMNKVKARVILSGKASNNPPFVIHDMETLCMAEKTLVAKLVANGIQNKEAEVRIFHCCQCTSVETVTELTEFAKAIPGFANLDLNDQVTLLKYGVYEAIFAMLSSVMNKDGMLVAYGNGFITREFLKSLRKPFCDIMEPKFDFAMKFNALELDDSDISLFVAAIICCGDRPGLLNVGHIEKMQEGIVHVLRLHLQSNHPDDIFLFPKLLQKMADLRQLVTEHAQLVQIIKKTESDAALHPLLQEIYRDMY
How it was run: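 Reporter transcripts from GAL4-UAS units in transfected HepG2 were quantified 24 h after dosing. Detection used reverse transcription, PCR, fluorescent primer extension and capillary electrophoresis, with DMSO as baseline.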

[3] = read-out: Intercellular Adhesion Molecule 1 (ICAM1), ICAM1 (gene 3383); assay: BSK_3C_ICAM1: BioMAP Diversity Plus: 3C Assay for Intercellular Adhesion Molecule 1 (ICAM1) Biomarker Activity (AID 2283003); conditions: primary human endothelial cells (HUVEC); actives raise or lower the signal
How it was run: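 Human vascular endothelial primary cells, 3C conditions, 24 h treatment. ICAM-1 by ELISA.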

[4] = target: human RAR-related Orphan Receptor gamma (RORg), RORC (gene 6097) (UniProt P51449); assay: ATG_RORg_TRANS: Attagene TRANS-FACTORIAL HepG2 Assay for human RAR-related Orphan Receptor gamma (RORg) (AID 2283011; active = hit-call score of the fitted dose curve at least 0.9, where 1 is the maximum)
human RAR-related Orphan Receptor gamma (RORg), RORC (gene 6097), sequence (P51449 whole entry, looked up, the tested form may be a part): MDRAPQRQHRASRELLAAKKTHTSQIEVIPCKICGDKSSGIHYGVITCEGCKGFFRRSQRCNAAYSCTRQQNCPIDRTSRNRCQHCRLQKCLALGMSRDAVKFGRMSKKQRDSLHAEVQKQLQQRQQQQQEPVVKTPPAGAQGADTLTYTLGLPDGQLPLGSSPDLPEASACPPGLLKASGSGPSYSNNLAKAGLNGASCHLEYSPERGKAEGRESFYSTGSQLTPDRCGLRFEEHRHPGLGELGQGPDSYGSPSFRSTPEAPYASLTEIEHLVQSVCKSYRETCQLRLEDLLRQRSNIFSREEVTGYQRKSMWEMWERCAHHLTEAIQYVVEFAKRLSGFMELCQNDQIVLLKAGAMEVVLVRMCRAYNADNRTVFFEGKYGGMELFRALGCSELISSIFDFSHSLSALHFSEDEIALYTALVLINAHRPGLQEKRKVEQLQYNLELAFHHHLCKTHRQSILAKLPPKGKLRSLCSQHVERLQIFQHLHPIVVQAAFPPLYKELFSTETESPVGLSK
How it was run: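 Reporter transcripts from a transfected RORg-GAL4 chimera in HepG2 cells were quantified 24 h after dosing by RT-PCR, 6-FAM labelling, HpaI digestion and capillary electrophoresis; increases over DMSO baseline were fitted.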

[5] = read-out: E-selectin (Homo sapiens) (UniProt P16581); assay: BSK_3C_Eselectin: BioMAP Diversity Plus: 3C Assay for Eselectin Biomarker Activity (AID 2283015); conditions: primary human endothelial cells (HUVEC); actives raise or lower the signal;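 also: cell surface E-selectin protein quantified by ELISA 24 h after dosing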
How it was run: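 E-selectin ELISA readout, fitted bidirectionally relative to DMSO, taken 24 h post-dosing in HUVEC cultures of the 3C system. Overt cytotoxicity tracked with sulforhodamine B staining of parallel wells.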

[6] = read-out: Monocyte Chemoattractant Protein-1 (MCP1), CCL2 (gene 6347); assay: BSK_3C_MCP1: BioMAP Diversity Plus: 3C Assay for Monocyte Chemoattractant Protein-1 (MCP1) Biomarker Activity (AID 2283017); conditions: primary human endothelial cells (HUVEC); actives raise or lower the signal
How it was run: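 MCP-1 was measured by ELISA 24 h after dosing in primary HUVEC 3C cultures and fitted in both directions relative to DMSO; cytotoxicity was checked by SRB total-protein staining in parallel wells.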

[7] = read-out: Monocyte Chemoattractant Protein-1 (MCP1), CCL2 (gene 6347); assay: BSK_4H_MCP1: BioMAP Diversity Plus: 4H Assay for Monocyte Chemoattractant Protein-1 (MCP1) Biomarker Activity (AID 2283018); conditions: primary human endothelial cells (HUVEC); actives raise or lower the signal
How it was run: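 Readout: MCP-1 ELISA on compound-treated HUVEC, sampled 24 h post-dosing. Baseline and negative control DMSO; bidirectional fit. Overt toxicity checked alongside by sulforhodamine B protein staining at time of biomarker measurement.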

[8] = target: human Peroxisome Proliferator-activated Receptor delta (PPARd), PPARD (gene 5467) (UniProt Q03181); assay: ATG_PPARd_TRANS: Attagene TRANS-FACTORIAL HepG2 Assay for human Peroxisome Proliferator-activated Receptor delta (PPARd) (AID 2283002; active = hit-call score of the fitted dose curve at least 0.9, where 1 is the maximum)
human Peroxisome Proliferator-activated Receptor delta (PPARd), PPARD (gene 5467), sequence (Q03181 whole entry, looked up, the tested form may be a part): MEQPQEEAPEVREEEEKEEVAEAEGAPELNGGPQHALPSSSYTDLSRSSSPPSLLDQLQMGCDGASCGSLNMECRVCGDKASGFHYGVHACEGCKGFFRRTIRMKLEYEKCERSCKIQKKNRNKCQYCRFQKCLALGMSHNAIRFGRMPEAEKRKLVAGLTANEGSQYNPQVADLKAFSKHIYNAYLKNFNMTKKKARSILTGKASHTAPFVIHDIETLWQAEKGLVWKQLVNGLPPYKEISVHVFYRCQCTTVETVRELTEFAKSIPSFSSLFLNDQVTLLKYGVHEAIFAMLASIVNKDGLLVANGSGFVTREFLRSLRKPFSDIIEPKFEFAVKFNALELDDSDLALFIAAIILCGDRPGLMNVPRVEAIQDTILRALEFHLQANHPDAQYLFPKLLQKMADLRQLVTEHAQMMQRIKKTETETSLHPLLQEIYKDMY
How it was run: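 Read-out is induced reporter mRNA, quantified by RT-PCR with fluorescent labelling and capillary electrophoresis after 24 h dosing. Cells are HepG2 transiently carrying multiple GAL4-UAS reporter units driven by exogenous NR-GAL4 chimeras; DMSO serves as baseline.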

[9] = target: Peroxisome proliferator-activated receptor gamma (Homo sapiens) (UniProt P37231); assay: ATG_PPARg_TRANS: Attagene TRANS-FACTORIAL HepG2 Assay for human Peroxisome Proliferator-activated Receptor-gamma (PPARg) (AID 2283007; active = hit-call score of the fitted dose curve at least 0.9, where 1 is the maximum)
Peroxisome proliferator-activated receptor gamma (Homo sapiens), sequence (P37231 whole entry, looked up, the tested form may be a part): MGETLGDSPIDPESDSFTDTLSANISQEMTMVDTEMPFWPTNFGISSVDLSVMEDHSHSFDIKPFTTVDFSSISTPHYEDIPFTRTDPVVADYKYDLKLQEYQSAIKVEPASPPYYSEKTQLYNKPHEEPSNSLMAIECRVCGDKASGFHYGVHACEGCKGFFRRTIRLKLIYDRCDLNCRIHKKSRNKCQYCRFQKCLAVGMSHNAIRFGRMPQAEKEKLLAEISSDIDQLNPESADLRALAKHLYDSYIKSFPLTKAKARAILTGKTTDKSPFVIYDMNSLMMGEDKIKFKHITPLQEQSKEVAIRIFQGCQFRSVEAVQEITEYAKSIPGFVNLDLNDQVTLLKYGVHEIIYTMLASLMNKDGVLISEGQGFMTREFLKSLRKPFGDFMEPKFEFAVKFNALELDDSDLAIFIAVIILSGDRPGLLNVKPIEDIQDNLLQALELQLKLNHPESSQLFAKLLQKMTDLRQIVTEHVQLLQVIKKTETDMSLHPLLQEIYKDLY
How it was run: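 Endpoint reflects upward reporter mRNA change versus DMSO controls. Setup: transiently transfected HepG2, GAL4-UAS reporters driven by chimeric NR-Gal4, 24 h incubation, RT-PCR with capillary electrophoresis read-out.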

[10] = target: human RAR-related Orphan Receptor beta (RORb), RORB (gene 6096) (UniProt Q92753); assay: ATG_RORb_TRANS: Attagene TRANS-FACTORIAL HepG2 Assay for human RAR-related Orphan Receptor beta (RORb) (AID 2283010; active = hit-call score of the fitted dose curve at least 0.9, where 1 is the maximum)
human RAR-related Orphan Receptor beta (RORb), RORB (gene 6096), sequence (Q92753 whole entry, looked up, the tested form may be a part): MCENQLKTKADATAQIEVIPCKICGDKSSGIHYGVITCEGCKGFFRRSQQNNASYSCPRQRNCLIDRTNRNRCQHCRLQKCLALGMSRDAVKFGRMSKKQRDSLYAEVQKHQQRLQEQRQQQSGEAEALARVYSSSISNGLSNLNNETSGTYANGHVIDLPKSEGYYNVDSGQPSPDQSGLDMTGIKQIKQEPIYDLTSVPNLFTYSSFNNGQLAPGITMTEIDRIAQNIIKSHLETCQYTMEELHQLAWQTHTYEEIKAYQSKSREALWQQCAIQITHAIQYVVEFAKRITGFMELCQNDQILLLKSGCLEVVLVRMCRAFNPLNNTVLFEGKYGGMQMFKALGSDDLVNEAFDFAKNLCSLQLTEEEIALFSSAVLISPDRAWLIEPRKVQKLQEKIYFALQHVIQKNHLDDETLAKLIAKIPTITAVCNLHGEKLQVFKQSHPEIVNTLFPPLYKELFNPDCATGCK
How it was run: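 In this TRANS-format test, human HepG2 cells express chimeric NR-Gal4 fusion proteins driving GAL4-UAS reporters. After 24 h dosing, reporter transcripts are measured by fluorescent RT-PCR/capillary electrophoresis, with DMSO as negative control.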

[11] = target: human Retinoid X Receptor beta (RXRb), RXRB (gene 6257) (UniProt P28702); assay: ATG_RXRb_TRANS: Attagene TRANS-FACTORIAL HepG2 Assay for human Retinoid X Receptor beta (RXRb) (AID 2283013; active = hit-call score of the fitted dose curve at least 0.9, where 1 is the maximum)
human Retinoid X Receptor beta (RXRb), RXRB (gene 6257), sequence (P28702 whole entry, looked up): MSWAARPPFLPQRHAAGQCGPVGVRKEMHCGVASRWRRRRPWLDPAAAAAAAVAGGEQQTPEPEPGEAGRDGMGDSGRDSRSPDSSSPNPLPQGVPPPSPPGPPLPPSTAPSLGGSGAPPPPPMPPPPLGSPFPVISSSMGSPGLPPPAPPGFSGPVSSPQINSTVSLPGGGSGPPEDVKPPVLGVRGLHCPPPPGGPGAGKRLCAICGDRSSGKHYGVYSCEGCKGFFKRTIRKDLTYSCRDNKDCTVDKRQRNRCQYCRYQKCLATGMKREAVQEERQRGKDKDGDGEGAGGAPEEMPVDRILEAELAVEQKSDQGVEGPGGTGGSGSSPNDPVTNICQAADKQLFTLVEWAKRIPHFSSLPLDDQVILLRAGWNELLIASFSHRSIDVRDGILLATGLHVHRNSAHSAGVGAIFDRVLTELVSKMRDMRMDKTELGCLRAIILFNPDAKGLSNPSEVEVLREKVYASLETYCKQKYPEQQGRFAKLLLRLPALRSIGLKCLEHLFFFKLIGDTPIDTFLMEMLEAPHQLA
How it was run: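 Multiplexed TRANS reporter assay in HepG2; 24 h dosing; reporter mRNA by RT-PCR/CE fluorescence; gain-of-signal relative to DMSO.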

[12] = target: human Thyroid Receptor alpha (THRa1), THRA (gene 7067) (UniProt P10827); assay: ATG_THRa1_TRANS: Attagene TRANS-FACTORIAL HepG2 Assay for human Thyroid Receptor alpha (THRa1) (AID 2283014; active = hit-call score of the fitted dose curve at least 0.9, where 1 is the maximum)
human Thyroid Receptor alpha (THRa1), THRA (gene 7067), sequence (P10827 whole entry, looked up, the tested form may be a part): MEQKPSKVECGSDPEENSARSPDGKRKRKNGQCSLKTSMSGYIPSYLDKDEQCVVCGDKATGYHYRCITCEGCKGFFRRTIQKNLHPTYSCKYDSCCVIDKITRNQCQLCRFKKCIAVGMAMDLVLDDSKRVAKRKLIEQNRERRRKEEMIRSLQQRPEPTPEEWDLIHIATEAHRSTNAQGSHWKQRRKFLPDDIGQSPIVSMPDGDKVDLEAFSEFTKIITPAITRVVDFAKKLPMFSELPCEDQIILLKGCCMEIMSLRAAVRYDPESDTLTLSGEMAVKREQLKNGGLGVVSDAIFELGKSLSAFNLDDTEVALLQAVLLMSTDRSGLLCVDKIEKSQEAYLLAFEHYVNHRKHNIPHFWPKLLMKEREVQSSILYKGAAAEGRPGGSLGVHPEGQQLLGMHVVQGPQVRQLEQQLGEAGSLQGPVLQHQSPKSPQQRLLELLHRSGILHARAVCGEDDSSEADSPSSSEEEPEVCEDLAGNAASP
How it was run: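 Transcripts from GAL4-UAS-driven reporters, measured after 24 h compound exposure by RT-PCR plus capillary electrophoresis of 6-FAM-labeled fragments, were fitted for gain of signal relative to DMSO. Cells: transiently transfected HepG2 expressing NR-Gal4 chimeras.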

[13] = read-out: Interleukin-1 alpha (IL1a), IL1A (gene 3552); assay: BSK_BE3C_IL1a: BioMAP Diversity Plus: BE3C Assay for Interleukin-1 alpha (IL1a) Biomarker Activity (AID 2283016); conditions: primary human bronchial epithelial cells; actives raise or lower the signal
How it was run: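 Cultures of primary human bronchial epithelial cells receive test chemical. After 24 h, IL-1a is quantified by ELISA, while parallel wells are fixed in TCA and SRB-stained for total protein. Changes in either direction are fitted relative to DMSO.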

[14] = BSK_3C_Proliferation: Cell Proliferation Assessment in the BioMAP Diversity Plus: 3C Assay (AID 2283006); conditions: primary human endothelial cells (HUVEC);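 as to AC50: potency may reflect either rise or fall in cell number versus DMSO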
How it was run: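 Proliferation of human vascular endothelial primary cells after 48 h dosing, quantified as SRB-stained protein at 560 nm relative to DMSO.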

[15] = target: human Retinoic Acid Receptor gamma (RARg), RARG (gene 5916) (UniProt P13631); assay: ATG_RARg_TRANS: Attagene TRANS-FACTORIAL HepG2 Assay for human Retinoic Acid Receptor gamma (RARg) (AID 2283009; active = hit-call score of the fitted dose curve at least 0.9, where 1 is the maximum)
human Retinoic Acid Receptor gamma (RARg), RARG (gene 5916), sequence (P13631 whole entry, looked up, the tested form may be a part): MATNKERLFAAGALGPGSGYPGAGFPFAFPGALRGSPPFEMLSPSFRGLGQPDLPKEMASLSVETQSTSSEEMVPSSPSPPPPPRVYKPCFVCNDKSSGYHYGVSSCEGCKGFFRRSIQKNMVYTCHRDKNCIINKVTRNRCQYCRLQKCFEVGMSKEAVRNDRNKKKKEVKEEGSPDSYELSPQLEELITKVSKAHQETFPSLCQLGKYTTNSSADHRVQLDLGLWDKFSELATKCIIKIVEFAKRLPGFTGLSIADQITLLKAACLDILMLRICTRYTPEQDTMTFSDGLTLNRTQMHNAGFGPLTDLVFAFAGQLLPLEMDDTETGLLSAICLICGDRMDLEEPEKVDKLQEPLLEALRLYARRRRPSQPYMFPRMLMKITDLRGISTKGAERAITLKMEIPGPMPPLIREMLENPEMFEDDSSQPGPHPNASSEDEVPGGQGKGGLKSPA
How it was run: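 HepG2, RARg-GAL4 TRANS system, 24 h exposure; reporter mRNA by RT-PCR + CE fluorescence; increase over DMSO.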

[16] = target: Retinoic acid receptor RXR-alpha (Homo sapiens) (UniProt P19793); assay: ATG_RXRa_TRANS: Attagene TRANS-FACTORIAL HepG2 Assay for human Retinoid X Receptor alpha (RXRa) (AID 2283012; active = hit-call score of the fitted dose curve at least 0.9, where 1 is the maximum)
Retinoic acid receptor RXR-alpha (Homo sapiens), sequence (P19793 whole entry, looked up, the tested form may be a part): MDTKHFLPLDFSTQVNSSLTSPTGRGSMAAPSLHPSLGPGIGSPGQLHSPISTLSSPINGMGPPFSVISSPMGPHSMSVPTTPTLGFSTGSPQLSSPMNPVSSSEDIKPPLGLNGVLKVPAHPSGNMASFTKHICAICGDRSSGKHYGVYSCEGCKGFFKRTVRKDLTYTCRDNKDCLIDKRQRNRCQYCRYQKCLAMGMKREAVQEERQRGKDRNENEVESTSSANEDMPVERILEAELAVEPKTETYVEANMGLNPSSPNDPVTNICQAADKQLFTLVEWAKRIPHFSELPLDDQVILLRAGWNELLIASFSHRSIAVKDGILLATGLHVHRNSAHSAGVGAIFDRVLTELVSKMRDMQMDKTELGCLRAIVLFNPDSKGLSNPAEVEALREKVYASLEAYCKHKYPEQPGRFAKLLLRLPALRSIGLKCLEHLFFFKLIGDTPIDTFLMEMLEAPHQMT
How it was run: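 Cells (HepG2) carried transiently transfected GAL4-responsive reporter units. Following a 24 h chemical incubation, reporter mRNA induction was read via RT-PCR fragment analysis; DMSO served as negative control and baseline.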

[17] = read-out: Human Leukocyte Antigen - DR isotype (HLADR), HLA-DRA (gene 3122); assay: BSK_3C_HLADR: BioMAP Diversity Plus: 3C Assay for Human Leukocyte Antigen - DR isotype (HLADR) Biomarker Activity (AID 2283019); conditions: primary human endothelial cells (HUVEC); actives raise or lower the signal;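 as to outcome: ELISA of cell-surface HLA-DR on HUVEC 24 h after dosing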
How it was run: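 Bidirectional fitting against DMSO was applied to the HLA-DR ELISA signal from human umbilical vein endothelial cells, 24 h post-dose. Cytotoxicity came from parallel SRB total-protein staining; 3C proliferation was counted by SRB at 48 h.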

[18] = target: human Retinoic Acid Receptor beta (RARb), RARB (gene 5915) (UniProt P10826); assay: ATG_RARb_TRANS: Attagene TRANS-FACTORIAL HepG2 Assay for human Retinoic Acid Receptor beta (AID 2283004; active = hit-call score of the fitted dose curve at least 0.9, where 1 is the maximum)
How it was run: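 Induction of reporter mRNA from a chimeric RARb-Gal4 construct was measured by RT-PCR, FAM labelling, HpaI digestion and capillary electrophoresis. Measurements followed 24 h compound treatment of transiently transfected human HepG2 liver cells, with DMSO as baseline.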

[19] = target: Retinoic acid receptor alpha (Homo sapiens) (UniProt P10276); assay: ATG_RARa_TRANS: Attagene TRANS-FACTORIAL HepG2 Assay for human Retinoic Acid Receptor alpha (RARa) (AID 2283005; active = hit-call score of the fitted dose curve at least 0.9, where 1 is the maximum)
How it was run: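 Reporter transcripts, measured by RT-PCR with fluorescent labeling and capillary electrophoresis after 24 h dosing, reflect activity of an exogenous human RARa–GAL4 fusion in transiently transfected HepG2. Fitted for increase relative to DMSO.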

[20] = target: Nuclear receptor subfamily 1 group I member 2 (Homo sapiens) (UniProt O75469); assay: ATG_PXR_TRANS: Attagene TRANS-FACTORIAL HepG2 Assay for human Pregnane X Receptor (PXR) (AID 2283008; active = hit-call score of the fitted dose curve at least 0.9, where 1 is the maximum)
How it was run: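 HepG2 cells transiently transfected with GAL4-UAS reporter units and PXR-Gal4 chimera, exposed 24 h. Reporter mRNA quantified by RT-PCR, fluorescent labelling, HpaI digestion and capillary electrophoresis; gain of signal vs DMSO.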

E-selectin (Homo sapiens), sequence (P16581 whole entry, looked up): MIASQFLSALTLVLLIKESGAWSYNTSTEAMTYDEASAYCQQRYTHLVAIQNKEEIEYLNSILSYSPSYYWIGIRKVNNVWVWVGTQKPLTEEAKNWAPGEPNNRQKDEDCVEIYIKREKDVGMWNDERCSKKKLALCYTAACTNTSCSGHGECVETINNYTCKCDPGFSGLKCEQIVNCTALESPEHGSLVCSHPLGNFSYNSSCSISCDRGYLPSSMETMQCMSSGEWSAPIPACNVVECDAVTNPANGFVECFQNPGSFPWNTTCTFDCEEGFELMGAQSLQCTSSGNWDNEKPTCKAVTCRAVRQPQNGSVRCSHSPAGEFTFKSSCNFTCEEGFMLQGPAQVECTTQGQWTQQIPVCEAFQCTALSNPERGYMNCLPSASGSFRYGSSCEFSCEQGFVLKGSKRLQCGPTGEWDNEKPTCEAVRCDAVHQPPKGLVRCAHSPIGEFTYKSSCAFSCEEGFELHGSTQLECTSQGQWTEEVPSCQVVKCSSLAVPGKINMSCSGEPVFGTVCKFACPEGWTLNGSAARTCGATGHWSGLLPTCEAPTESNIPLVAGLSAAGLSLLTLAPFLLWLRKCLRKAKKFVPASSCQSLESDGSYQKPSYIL

## NC(=O)C(F)(F)C(F)(F)C(F)(F)F
[1]
  outcome: inactive
[2]
  outcome: inactive
[3]
  outcome: inactive
[4]
  outcome: inactive
[5]
  outcome: inactive
[6]
  outcome: inactive
[7]
  outcome: inactive

## O=C(O)C(F)(F)C(F)(F)C(F)(F)C(F)(F)C(F)(F)C(F)(F)C(F)F
[1]
  outcome: inactive
[2]
  AC50: 6.55 µM (active)
[8]
  outcome: inactive
[3]
  outcome: inactive
[9]
  AC50: 41.8 µM (active)
[10]
  outcome: inactive
[4]
  outcome: inactive
[11]
  outcome: inactive
[12]
  outcome: inactive
[5]
  outcome: inactive
[13]
  outcome: inactive
[6]
  outcome: inactive
[7]
  outcome: inactive

## O=C(O)C(F)(F)C(F)(F)C(F)(F)OC(F)(C(F)(F)F)C(F)(F)F
[2]
  AC50: 24.6 µM (active)
[8]
  outcome: inactive
[3]
  outcome: inactive
[14]
  outcome: inactive
[9]
  AC50: 101 µM (active)
[15]
  outcome: inactive
[4]
  outcome: inactive
[16]
  outcome: inactive
[11]
  outcome: inactive
[5]
  outcome: inactive
[6]
  outcome: inactive
[7]
  outcome: inactive
[17]
  outcome: inactive

## O=C(O)C(F)(F)OC(F)(F)C(F)(F)OC(F)(F)C(F)(F)OC(F)(F)F
[1]
  outcome: inactive
[2]
  AC50: 15.4 µM (active)
[8]
  outcome: inactive
[3]
  outcome: inactive
[9]
  AC50: 17.9 µM (active)
[15]
  outcome: inactive
[16]
  outcome: inactive
[11]
  AC50: 13.2 µM (active)
[12]
  outcome: inactive
[5]
  outcome: inactive
[13]
  outcome: inactive
[6]
  outcome: inactive
[7]
  outcome: inactive

## OCC(F)(F)C(F)(F)C(F)(F)C(F)(F)C(F)(F)C(F)(F)CO
[1]
  outcome: inactive
[2]
  outcome: inactive
[3]
  outcome: inactive
[9]
  outcome: inactive
[16]
  outcome: inactive
[5]
  outcome: inactive
[6]
  outcome: inactive
[7]
  outcome: inactive

## CNS(=O)(=O)C(F)(F)C(F)(F)C(F)(F)C(F)(F)C(F)(F)C(F)(F)C(F)(F)C(F)(F)F
[1]
  outcome: inactive
[2]
  outcome: inactive
[8]
  outcome: inactive
[3]
  outcome: inactive
[18]
  outcome: inactive
[19]
  outcome: inactive
[14]
  AC50: 30 µM (active) and 23.8 µM (active)
[9]
  outcome: inactive
[15]
  outcome: inactive
[10]
  outcome: inactive
[16]
  outcome: inactive
[11]
  outcome: inactive
[12]
  outcome: inactive
[5]
  outcome: inactive
[6]
  outcome: inactive
[7]
  outcome: inactive
[17]
  AC50: 6.3 µM (active) and 8.04 µM (active)

## Brc1nc2ccccc2s1
[1]
  outcome: inactive
[2]
  outcome: inactive
[8]
  outcome: inactive
[3]
  outcome: inactive
[14]
  outcome: inactive
[9]
  AC50: 23.5 µM (active)
[16]
  outcome: inactive
[5]
  outcome: inactive
[6]
  outcome: inactive
[7]
  outcome: inactive
[17]
  outcome: inactive

## NC(=O)C(F)(F)C(F)(F)C(F)(F)C(F)F
[2]
  outcome: inactive
[8]
  outcome: inactive
[3]
  outcome: inactive
[14]
  outcome: inactive
[9]
  outcome: inactive
[20]
  outcome: inactive
[10]
  outcome: inactive
[16]
  outcome: inactive
[11]
  outcome: inactive
[12]
  outcome: inactive
[5]
  outcome: inactive
[6]
  outcome: inactive
[7]
  outcome: inactive

## NS(=O)(=O)C(F)(F)C(F)(F)C(F)(F)C(F)(F)C(F)(F)C(F)(F)F
[1]
  AC50: 46.4 µM (active) and 20.3 µM (active)
[2]
  AC50: 28.2 µM (active)
[8]
  outcome: inactive
[3]
  outcome: inactive
[18]
  outcome: inactive
[9]
  AC50: 50.5 µM (active)
[15]
  outcome: inactive
[10]
  outcome: inactive
[12]
  outcome: inactive
[5]
  outcome: inactive
[6]
  outcome: inactive
[7]
  outcome: inactive
[17]
  AC50: 22.6 µM (active) and 24.2 µM (active)
